According to ChEMBL document CHEMBL3988442, “University of Dundee, Small-Polar-MMV Screening Library” (2021):
The whole screen tested about 48,000 compounds, of which about 13,000 (27%) showed an effect of 50% or more. Some of the results follow.

Test system: Wolbachia pipientis
Experiment: Anti-Wolbachia Cell-Based Screen
Format: functional
Parameters: scale not given: in the data most compounds retested in dose-response had high values
Conditions: 5 µM

| Compound | Percent Effect [%] |
| --- | --- |
| CCOCCC(=O)NCC1CCCO1 (stereo not drawn) | 5.918 |
| Cc1ccnc(NC(=O)c2cccc(OCc3nnnn3C)c2)c1 | 92.28 |
| Cc1cc2c(C)cc(O)cc2c(=O)o1 | -3.203 |
| Cc1ccc(Cl)c(C(C(=O)O)N(C)Cc2cnn(C)c2)c1 (stereo not drawn) | -5.56 |
| O=S(=O)(C1CC1)N1CCOC2(CCCN(c3cccc(F)c3)C2)C1 (stereo not drawn) | 7.053 |
| Cc1nc(C)n(CC2CCCN(c3ncnc4ccsc34)C2)n1 (stereo not drawn) | -4.048 |
| CCc1cc(N2CCN(c3ccc(Cl)cn3)CC2)n2nccc2n1 | 4.069 |
| CN(C)Cc1nc2c(o1)CN(C(=O)NCc1cccc(F)c1)C2.O=C(O)C(F)(F)F | -9.503 |
| CCn1nc(C)cc1C(=O)OCCNC(=O)c1ccccc1 | -11.83 |
| O=C(O)C(F)(F)F.c1csc(CN2CCC3(CCOCC3COCC3CC3)CC2)n1 (stereo not drawn) | 99.84 |
| COc1ccc(CN2CC[C@H](NC(C)=O)[C@@H](O)CC2)c(OC)c1 | -2.423 |
| CC(C(=O)NS(=O)(=O)Cc1cc(-c2ccccc2)no1)C1CC1 (stereo not drawn) | -15.76 |
| Cc1noc(C)c1CN1CCc2ncnc(-c3ccncc3)c2CC1.O=C(O)C(F)(F)F.O=C(O)C(F)(F)F | 90.01 |
| CN(C)CCO[C@H]1C[C@@H](O)C12CCN(c1cnccn1)CC2 | 0.5833 |
| Cc1noc(C2CCCCN2C(=O)C2CCN(C(C)C)CC2)n1 (stereo not drawn) | -32.36 |
| Cc1c(C(=O)NCCC(=O)N2CCCC2)oc2c(F)cccc12 | 5.296 |
| Cc1n[nH]c(C)c1CC(=O)N1CC[C@@](C)(O)[C@H](Oc2ccccc2)C1 | 132.6 |

| Compound | Percent Effect [%] |
| --- | --- |
| CN1CC(C(=O)NCc2cccnc2-n2cccn2)CC1=O (stereo not drawn) | 63.73 |
| CCn1cc(NC(=O)NCCc2ccc3c(c2)OCO3)cn1 | 124.8 |
| Cn1ccc(C(=O)N2CCCC(Cc3cccc4cccnc34)C2)n1 (stereo not drawn) | 100.6 |
| CC(C)CCN1CCN(C(=O)c2cccnc2-n2cncn2)CC1 | 7.327 |
| Cc1nn(C)c(C)c1CN(C(=O)c1cc(Cl)c[nH]c1=O)C(C)C | -11.33 |
| COCCC1(C(=O)O)CCCN(CCOCc2ccccc2)C1 (stereo not drawn) | 2.553 |
| CNc1nc(CN2C[C@@H](NC(C)=O)[C@H](c3ccc(C)o3)C2)cs1 | 0.1699 |
| CCOc1ccc(CN2CC[C@](C)(O)C(C)(C)C2)cn1 | -8.073 |
| COc1ncnc2c1CCN(Cc1cccc(C)n1)CC2 | 95.16 |
| CCc1cnc(CNC(=O)NCCCO)s1 | 97.97 |
| COCc1cc(N(C)Cc2ccccn2)nc(C(C)(C)C)n1 | -4.697 |
| CC(C)(NCC(=O)NCC1CC1)c1ccc2c(c1)OCCO2 | 87.25 |
| CS(=O)(=O)N1CCCCC12CCCN(Cc1nccs1)C2.O=C(O)C(F)(F)F (stereo not drawn) | -3.648 |
| CCn1cc2c(n1)CN(S(=O)(=O)Cc1ccccc1)CC2COC (stereo not drawn) | 10.82 |
| CC(c1ccco1)N(C(=O)NCc1ccon1)C1CC1 (stereo not drawn) | 5.216 |
| COc1ccc(CC(=O)N2CCCC(c3nncn3C)C2)cc1 (stereo not drawn) | -3.253 |
